Test results reported in PubChem BioAssay (Tox21).
Inconclusive results are not listed. Activity calls are given as the source filed them. Unless noted, the call rests on the fitted dose curve; in most records, active means well fitted curve in the direction sought with a large enough effect in the repeat runs; inconclusive means weak or mixed curves; inactive means no such curve, though single readings can be large; an effect the other way counts as inactive or inconclusive.

Assays:
[1] = qHTS assay to identify small molecule agonists of the peroxisome proliferator-activated receptor delta (PPARd) signaling pathway - cell viability counter screen (AID 743211); further: on the % scale 0 is the no-effect control and ±100 the full control effect; nearly all actives have a fitted effect of over 55% in size
Method in brief: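 Viability of GeneBLAzer PPARd UAS-bla HEK293H cells was assessed after 17 h compound incubation at 37C, using CellTiter-Glo reagent added after the reporter read and luminescence recorded 30 min later.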

[2] = target: Peroxisome proliferator-activated receptor delta (Homo sapiens) (UniProt Q03181); assay: qHTS assay to identify small molecule agonists of the peroxisome proliferator-activated receptor delta (PPARd) signaling pathway (AID 743212; calls by dose curve; further: on the % scale 0 is the no-effect control and ±100 the full control effect)
Peroxisome proliferator-activated receptor delta (Homo sapiens), sequence (Q03181 whole entry, looked up): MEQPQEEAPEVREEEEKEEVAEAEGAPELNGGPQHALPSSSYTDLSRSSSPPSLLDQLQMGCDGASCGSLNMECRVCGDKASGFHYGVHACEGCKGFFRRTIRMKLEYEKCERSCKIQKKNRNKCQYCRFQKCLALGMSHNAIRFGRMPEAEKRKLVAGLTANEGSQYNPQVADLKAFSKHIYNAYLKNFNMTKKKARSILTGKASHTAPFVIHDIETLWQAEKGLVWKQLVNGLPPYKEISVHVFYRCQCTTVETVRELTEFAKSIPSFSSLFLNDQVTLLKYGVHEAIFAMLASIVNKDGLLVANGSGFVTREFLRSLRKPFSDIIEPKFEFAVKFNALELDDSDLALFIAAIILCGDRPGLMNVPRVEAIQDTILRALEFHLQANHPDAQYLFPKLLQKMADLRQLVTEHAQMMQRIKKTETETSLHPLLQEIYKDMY
Method in brief: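 Cells expressing a UAS-driven beta-lactamase reporter (PPARd-bla HEK293H) were given test compounds after a 5 h settle and kept at 37 C. Reporter activity was then measured as FRET fluorescence using LiveBLAzer B/G substrate.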

[3] = qHTS assay to identify small molecule antagonists of the peroxisome proliferator-activated receptor delta (PPARd) signaling pathway - cell viability counter screen (AID 743213); further: on the % scale 0 is the no-effect control and ±100 the full control effect; nearly all actives have a fitted effect of over 50% in size
Method in brief: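 Same-well viability: cells pre-incubated 5 h, dosed with compound plus 300 nM L165041, kept 17 h at 37 C, FRET substrate 2 h RT, then CellTiter-Glo 30 min RT and luminescence.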

[4] = target: Peroxisome proliferator-activated receptor delta (Homo sapiens) (UniProt Q03181); assay: qHTS assay to identify small molecule antagonists of the peroxisome proliferator-activated receptor delta (PPARd) signaling pathway (AID 743215; active means well fitted inhibition curve with a large enough effect in the signal ratio in the repeat runs, not every such curve was filed as active; the % refers to the signal ratio;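 further: cells stimulated with agonist L165041 at 300 nM final during compound exposure; series mostly up to about 62 µM; on the % scale 0 is the no-effect control and ±100 the full control effect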)
Method in brief: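 Agonist L165041 (300 nM final) added with compound to PPARd-bla HEK293H UAS-bla reporter cells; 17 h incubation at 37 C. Read-out: LiveBLAzer FRET substrate, 2 h at room temperature, fluorescence intensity.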

[5] = qHTS assay to identify small molecule agonists of the farnesoid-X-receptor (FXR) signaling pathway - cell viability counter screen (AID 743218); further: on the % scale 0 is the no-effect control and ±100 the full control effect; nearly all actives have a fitted effect of over 45% in size
Method in brief: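 Viability counter screen in the same wells: CellTiter-Glo luminescence, 30 min room-temperature incubation, measured after the beta-lactamase read. Cells were GeneBLAzer FXR-UAS-bla HEK 293T, compound-treated 16 h at 37C.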

[6] = qHTS assay to identify small molecule antagonists of the farnesoid-X-receptor (FXR) signaling pathway - cell viability counter screen (AID 743221; active means well fitted cell-killing curve with a large enough effect in the repeat runs, not every such curve was filed as active; further: on the % scale 0 is the no-effect control and ±100 the full control effect; nearly all actives have a fitted effect of over 50% in size)
Method in brief: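 Quantitative HTS of the Tox21 10K library run in parallel with the beta-lactamase reporter read. HEK 293T cells carrying a UAS-driven bla reporter got compound and 50 uM CDCA (final) for 16 h; ATP-based luminescence followed.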

[7] = qHTS assay to identify small molecule agonists of the vitamin D receptor (VDR) signaling pathway - cell viability counter screen (AID 743224); further: series mostly up to about 63 µM; on the % scale 0 is the no-effect control and ±100 the full control effect; nearly all actives have a fitted effect of over 50% in size
Method in brief: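 Counter screen run in the same wells as the VDR-bla reporter assay: CellTiter-Glo luminescence, 30 min at room temperature, after 16 h compound treatment at 37C of cells pre-plated for 4 h.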

[8] = qHTS assay to identify small molecule antagonists of the vitamin D receptor (VDR) signaling pathway - cell viability counter screen (AID 743225); further: on the % scale 0 is the no-effect control and ±100 the full control effect; nearly all actives have a fitted effect of over 50% in size
Method in brief: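 Cells (VDR-UAS-bla HEK 293T) are plated, rested 4 h at 37C, dosed with compound and 3 nM final 1-alpha,25-dihydroxy vitamin D3, and incubated 16 h. Viability is taken from CellTiter-Glo luminescence in the reporter wells.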

[9] = qHTS assay to identify small molecule agonists of the NFkB signaling pathway (AID 1159509; active means well fitted curve in the direction sought with a large enough effect in the signal ratio in the repeat runs, not every such curve was filed as active; the % refers to the signal ratio; further: series mostly up to about 61 µM; on the % scale 0 is the no-effect control and ±100 the full control effect)
Method in brief: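 Agonist activity was read as beta-lactamase-driven FRET change (460 and 530 nm emission, 405 nm excitation) following 1.5 hr substrate loading at room temperature. Beforehand, ME-180 NFkB-bla reporter cells were treated with compounds for 5 hr at 37 C.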

[10] = qHTS assay to identify small molecule agonists of the NFkB signaling pathway - cell viability counter screen (AID 1159515; calls by dose curve; further: series mostly up to about 61 µM; on the % scale 0 is the no-effect control and ±100 the full control effect; nearly all actives have a fitted effect of over 55% in size)
Method in brief: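 Read by CellTiter-Glo luminescence (30 min, room temperature) in the wells also used for the beta-lactamase FRET read. ME-180 NFkB-bla cells at 2,000 per well were plated overnight, then exposed to compound for 5 hr at 37 C.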

[11] = qHTS assay to identify small molecule agonists of the endoplasmic reticulum stress response signaling pathway (AID 1159516; active means well fitted activation curve with a large enough effect in the signal ratio in the repeat runs, not every such curve was filed as active; the % refers to the signal ratio; further: on the % scale 0 is the no-effect control and ±100 the full control effect)
Method in brief: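 Ratiometric FRET readout (405 nm excitation; 460 and 530 nm emission) of a beta-lactamase gene driven by the ER stress response element, after 2 hr substrate loading. HeLa ESRE-bla cells were seeded overnight and treated with compounds for only 5 hr at 37 C.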

[12] = qHTS assay to identify small molecule agonists of the endoplasmic reticulum stress response signaling pathway - cell viability counter screen (AID 1159517; calls by dose curve)
Method in brief: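 Cpd-treated ESRE-bla HeLa (5 hr, 37 C) → LiveBLAzer 2 hr RT → CellTiter-Glo 30 min RT → luminescence.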

[13] = qHTS assay to identify small molecule antagonists of the retinoid-related orphan receptor gamma (ROR-gamma) signaling pathway - cell viability counter screen (AID 1159520)
Method in brief: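 Tet-on ROR gamma CHO cells (1,000/well) were plated 4 hr, given compounds in DMSO for 2 hr at 37 C, then induced with 1 uM final doxycycline for 16 hr. Viability was read as ATP by CellTiter-Glo luminescence after 30 min.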

[14] = target: Nuclear receptor ROR-gamma (Homo sapiens) (UniProt P51449); assay: qHTS assay to identify small molecule antagonists of the retinoid-related orphan receptor gamma (ROR-gamma) signaling pathway (AID 1159521)
Method in brief: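 RORγ antagonism is scored from reduced reporter luminescence in Tet-on CHO cells. Induction used 1 uM final doxycycline hyclate for 16 h at 37 C, following a 2 h compound exposure.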

[15] = qHTS assay to identify small molecule agonists of the AP-1 signaling pathway - cell viability counter screen (AID 1159525; calls by dose curve; further: nearly all actives have a fitted effect of over 55% in size)
Method in brief: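 Each titration point was normalised to DMSO and tetra n-octyl ammonium bromide controls. The read was Cell Titer Glo luminescence after 30 min at RT, following 5 h compound exposure of ME-180 AP-1-bla cells at 37 °C.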

[16] = qHTS assay to identify small molecule agonists of the AP-1 signaling pathway (AID 1159526; calls by dose curve; further: on the % scale 0 is the no-effect control and ±100 the full control effect)
[17] = target: Vitamin D3 receptor (Homo sapiens) (UniProt P11473); assay: qHTS assay to identify small molecule agonists of the vitamin D receptor (VDR) signaling pathway (AID 743222; calls by dose curve; further: on the % scale 0 is the no-effect control and ±100 the full control effect)
Vitamin D3 receptor (Homo sapiens), sequence (P11473 whole entry, looked up): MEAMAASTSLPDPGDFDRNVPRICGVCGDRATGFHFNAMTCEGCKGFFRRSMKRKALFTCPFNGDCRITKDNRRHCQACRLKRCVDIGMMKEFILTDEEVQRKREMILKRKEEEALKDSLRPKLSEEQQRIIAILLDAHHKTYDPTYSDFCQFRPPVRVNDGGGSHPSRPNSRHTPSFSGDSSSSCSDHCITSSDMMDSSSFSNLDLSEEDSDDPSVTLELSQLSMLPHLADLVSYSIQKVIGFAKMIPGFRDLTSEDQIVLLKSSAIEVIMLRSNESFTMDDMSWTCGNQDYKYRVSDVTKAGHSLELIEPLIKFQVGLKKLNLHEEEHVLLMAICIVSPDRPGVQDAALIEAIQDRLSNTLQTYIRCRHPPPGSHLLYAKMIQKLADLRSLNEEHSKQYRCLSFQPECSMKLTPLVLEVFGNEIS
Method in brief: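 Agonist mode, beta-lactamase reporter: fluorescence from LiveBLAzer B/G FRET substrate (2 h, room temperature) read after 16 h compound treatment at 37 C of VDR-bla cells, which were pre-incubated 4 h after seeding.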

[18] = target: Vitamin D3 receptor (Homo sapiens) (UniProt P11473); assay: qHTS assay to identify small molecule antagonists of the vitamin D receptor (VDR) signaling pathway (AID 743223; active means well fitted inhibition curve with a large enough effect in the signal ratio in the repeat runs, not every such curve was filed as active; the % refers to the signal ratio; further: on the % scale 0 is the no-effect control and ±100 the full control effect)
Method in brief: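 Fluorescence from LiveBLAzer B/G FRET substrate, read after 2 h at room temperature, reflects beta-lactamase reporter activity in VDR-bla cells treated 16 h at 37C with compounds and agonist 1alpha,25-dihydroxyvitamin D3 (3 nM final).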

[19] = target: Bile acid receptor (Homo sapiens) (UniProt Q96RI1); assay: qHTS assay to identify small molecule antagonists of the farnesoid-X-receptor (FXR) signaling pathway (AID 743217; active means well fitted inhibition curve with a large enough effect in the signal ratio in the repeat runs, not every such curve was filed as active; the % refers to the signal ratio; further: on the % scale 0 is the no-effect control and ±100 the full control effect)
Bile acid receptor (Homo sapiens), sequence (Q96RI1 whole entry, looked up): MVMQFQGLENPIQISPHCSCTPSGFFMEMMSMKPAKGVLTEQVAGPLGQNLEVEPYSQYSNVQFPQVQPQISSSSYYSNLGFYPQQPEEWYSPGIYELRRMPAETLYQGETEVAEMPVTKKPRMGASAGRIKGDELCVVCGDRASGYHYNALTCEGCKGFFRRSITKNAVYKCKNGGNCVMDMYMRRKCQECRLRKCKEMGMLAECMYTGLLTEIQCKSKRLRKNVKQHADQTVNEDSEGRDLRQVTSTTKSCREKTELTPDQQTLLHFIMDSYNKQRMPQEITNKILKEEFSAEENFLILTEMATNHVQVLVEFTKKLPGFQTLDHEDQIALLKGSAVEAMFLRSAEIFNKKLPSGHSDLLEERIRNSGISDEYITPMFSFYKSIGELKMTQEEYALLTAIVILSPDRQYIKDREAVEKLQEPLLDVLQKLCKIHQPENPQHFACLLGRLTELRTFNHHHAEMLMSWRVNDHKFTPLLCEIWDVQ
Method in brief: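 Antagonist mode: chenodeoxycholic acid at 50 uM final stimulates a UAS-driven beta-lactamase reporter in HEK 293T FXR-bla cells during 16 h, 37C compound exposure. Read-out is FRET substrate fluorescence after 2 h at room temperature.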

[20] = target: Bile acid receptor (Homo sapiens) (UniProt Q96RI1); assay: qHTS assay to identify small molecule agonists of the farnesoid-X-receptor (FXR) signaling pathway (AID 743220; active means well fitted activation curve with a large enough effect in the signal ratio in the repeat runs, not every such curve was filed as active; the % refers to the signal ratio; further: on the % scale 0 is the no-effect control and ±100 the full control effect)
Method in brief: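 FXR-UAS-bla HEK 293T cells carrying a UAS-driven beta-lactamase reporter were plated for 5 h at 37C/5% CO2, then exposed to DMSO-dissolved Tox21 10K compounds for 16 h at 37C. A LiveBLAzer B/G FRET substrate was loaded for 2 h at room temperature before fluorescence reading.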

CCCCCCCCCCCCCC=O
inactive: activity change, negative = cytotoxicity [1] 7.31% [at 5.95 µM] | activation [2] 0.125% [at 5.95 µM] | viability change, negative = cytotoxic [3] -6.97% [at 6.26 µM] | ratio activity, negative = inhibition [4] -0.712% [at 6.26 µM] | viability change, negative = cytotoxic [5] 0% [at 5.95 µM] | activity change, negative = cytotoxicity [6] -2.35% [at 5.95 µM] | activity change, negative = cytotoxicity [7] -0.0946% [at 5.95 µM] | viability change, negative = cytotoxic [8] 5.28% [at 6.95 µM] | activation [9] -1.29% [at 6.95 µM] | activity, negative = cytotoxic [10] 2.89% [at 6.95 µM] | activation [11] -3.51% [at 6.95 µM] | activity change, negative = cytotoxicity [12] 0.611% [at 6.95 µM] | activity, negative = cytotoxicity [13] 2.5% [at 8.39 µM] | activity change, negative = inhibition [14] 5.08% [at 8.39 µM] | viability change, negative = cytotoxic [15] -4.58% [at 6.97 µM] | activation [16] -1.06% [at 6.97 µM]

CCOC(=O)[C@H](CCc1ccccc1)N[C@@H](C)C(=O)N1[C@H](C(=O)O)C[C@@H]2CCC[C@@H]21
inactive: Potency [1] | outcome [2] | Potency [3] | Potency [4] | Potency [5] | Potency [6] | outcome [17] | outcome [18] | Potency [8] | outcome [9] | outcome [10] | outcome [11] | outcome [12] | outcome [13] | Potency [14] | Potency [15] | outcome [16]

C[N+](C)(C)CC(O)CC(=O)[O-] (stereo unspecified)
inactive: Potency [1] | outcome [2] | Potency [3] | Potency [4] | Potency [5] | Potency [6] | outcome [17] | outcome [18] | Potency [7] | Potency [8] | outcome [9] | outcome [10] | outcome [11] | outcome [12] | outcome [13] | Potency [14] | Potency [15] | outcome [16]

CC(C)OC(=O)c1ccccc1
inactive: Potency [1] | outcome [2] | Potency [3] | Potency [5] | Potency [6] | outcome [17] | Potency [7] | outcome [9] | outcome [10] | outcome [11] | outcome [12] | outcome [13] | Potency [14] | Potency [15] | outcome [16]

CC/C=C\CC/C=C/C(OCC)OCC
inactive: Potency [1] | outcome [2] | Potency [3] | Potency [4] | Potency [5] | Potency [6] | Potency [7] | Potency [8] | outcome [9] | outcome [10] | outcome [11] | outcome [12] | outcome [13] | Potency [14] | Potency [15] | outcome [16]

O=C(O)CNC(=O)c1ccc([N+](=O)[O-])cc1
inactive: Potency [1] | outcome [2] | Potency [4] | outcome [19] | Potency [5] | outcome [20] | Potency [6] | outcome [17] | Potency [8] | outcome [9] | outcome [10] | outcome [11] | outcome [12] | outcome [13] | Potency [14] | Potency [15] | outcome [16]

O=C(CCCN1CCN(c2ccccn2)CC1)c1ccc(F)cc1
inactive: Potency [1] | outcome [2] | Potency [3] | Potency [5] | Potency [6] | outcome [17] | outcome [18] | Potency [7] | Potency [8] | outcome [9] | outcome [10] | outcome [11] | outcome [12] | outcome [13] | Potency [14] | Potency [15] | outcome [16]
